Data on five compounds can be found in PubChem BioAssay (Tox21).

Assay [1] can be described thus: qHTS assay to identify small molecule agonists of the hypoxia (HIF-1) signaling pathway - cell viability counter screen (AID 1224844; calls by dose curve; also: nearly all actives have a fitted effect of over 50% in size). In outline: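 Cytotoxicity was measured in parallel with the HRE-driven beta-lactamase readout: after 17 hrs of compound exposure at 37C, HRE-bla ME-180 cells received CellTiter-Glo and luminescence was recorded 30 min later.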
A general note: Quantitative high-throughput screening tests each substance at several concentrations.

Assay [2] can be described thus: qHTS assay to identify small molecule agonists of H2AX (AID 1224845; active = well fitted activation curve with a large enough effect in the signal ratio in the repeat runs, not every such curve was filed as active; the % refers to the signal ratio). In outline:
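Wild-type CHO-K1 cells plated overnight, then exposed 3 hr at 37C to compounds at 15 concentrations (0.76% DMSO). Lysed, then HTRF anti-pH2AX(S139)-cryptate/anti-H2AX-d2 detection after 24 hr at room temperature; emissions 665 and 620 nm.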

Assay [3] can be described thus: qHTS assay to identify small molecule agonists of the hypoxia (HIF-1) signaling pathway (AID 1224846; active = well fitted activation curve with a large enough effect in the signal ratio in the repeat runs, not every such curve was filed as active; the % refers to the signal ratio). In outline: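 Compounds from the Tox21 10K library, dissolved in DMSO, are tested for induction of a hypoxia response element–controlled beta-lactamase reporter in ME-180 cells. Exposure lasts 17 hrs at 37C after a 5 hr settling period, followed by CCF4-AM FRET substrate.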

The nature of assay [4]: qHTS assay to identify small molecule agonists of H2AX - cell viability counter screen (AID 1224847; calls by dose curve; also: top concentration of the series differs between compounds; nearly all actives have a fitted effect of over 30% in size). In outline: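 Cells plated first: CHO-K1, 1000 per well in 10% FBS medium, incubated overnight at 37C. Then 15-point compound titration added (final DMSO 0.76%) for 3 hr. Finally CellTiter-Glo added and luminescence read.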
Assay [5] in a line: qHTS assay to identify small molecule antagonists of the estrogen related receptor (ERR) signaling pathway from Tox21 library (AID 1224848). Also: nearly all actives have a fitted effect of over 50% in size. In outline: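 First, 2,000 ERR cells per well were plated and held 6 h at 37 C/5% CO2. Next, compounds in DMSO were pinned in and left 18 h at 37 C. Finally, ONE-Glo was added and luminescence read after 30 min at room temperature.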
Assay [6] is described as follows: qHTS assay to identify small molecule agonists of the estrogen related receptor (ERR) signaling pathway from Tox21 library (AID 1224849; calls by dose curve; also: nearly all actives have a fitted effect of over 15% in size). The following applies: ERR reporter cell line, ONE-Glo luciferase, 18 h; at 92.4 µM (top of the series). In outline:
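Cells carrying the ERR reporter were plated and allowed to settle for 6 h, exposed to library compounds for 18 h at 37 C, then lysed with ONE-Glo and luminescence measured.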

Assay [7] can be described thus: qHTS RealTime-Glo MT Cell Viability Assay in HepG2 cells - 24 hour (AID 1224867). Also: nearly all actives have a fitted effect of over 50% in size. In outline:
(§1)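 Cell number in HepG2 cultures estimated from NanoLuc luminescence generated by metabolic reduction of a prosubstrate by living cells. The homogeneous, nonlytic format allowed repeated reads at 0, 8, 16, 24, 32 and 40 h of compound exposure.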

Assay [8] can be described thus: qHTS RealTime-Glo MT Cell Viability Assay in HEK293 cells - 32 hour (AID 1224868). Also: nearly all actives have a fitted effect of over 50% in size. Also: potency is read from the fitted curve at half-maximal effect. In outline: (§2)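 Homogeneous bioluminescent viability format in HEK293 cells (600 cells/well). Following 5 h at 37 C/5% CO2, 23 nL compound was pintooled; the signal was measured repeatedly during 40 h incubation.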
Assay [9] is described as follows: A CellTox Green Cytotoxicity Assay to monitor cytotoxicity in HEK293 cells - 0 hour (AID 1224869). Also: nearly all actives have a fitted effect of over 50% in size. In outline:
(§3)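 Cells (HEK293, 600/well) and dye reagent are dispensed together. After 5 h at 37 C, 23 nL compound is pinned in. Plates stay at 37 C for 40 h with fluorescence read at 0h, 8h, 16h, 24h, 32h and 40h.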

Assay [10] in a line: qHTS RealTime-Glo MT Cell Viability Assay in HepG2 cells - 40 hour (AID 1224870). Also: nearly all actives have a fitted effect of over 50% in size. In outline:
(§4)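 HepG2 cells mixed with RealTime-Glo MT reagents (NanoLuc plus cell-permeant prosubstrate) were seeded at 600 cells/well, incubated 5 h at 37 C/5% CO2, then pinned with compounds in DMSO; nonlytic luminescence tracked viability during 40 h treatment.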

The nature of assay [11]: A CellTox Green Cytotoxicity Assay to monitor cytotoxicity in HEK293 cells - 40 hour (AID 1224871). Also: nearly all actives have a fitted effect of over 45% in size. In outline: as §3
Assay [12] in a line: qHTS RealTime-Glo MT Cell Viability Assay in HEK293 cells - 16 hour (AID 1224872). Also: nearly all actives have a fitted effect of over 50% in size. Also: potency is read from the fitted curve at half-maximal effect. In outline: as §2
The nature of assay [13]: qHTS RealTime-Glo MT Cell Viability Assay in HepG2 cells - 8 hour (AID 1224873). Also: nearly all actives have a fitted effect of over 55% in size. In outline: as §4
A short description of assay [14]: qHTS RealTime-Glo MT Cell Viability Assay in HEK293 cells - 40 hour (AID 1224874). Also: nearly all actives have a fitted effect of over 50% in size. Also: potency is read from the fitted curve at half-maximal effect. The note with it: RealTime-Glo luminescence; max response: stronger effect = lower value. In outline: (§5)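 Real-time viability in HEK293: signal arises when living cells convert a prosubstrate for NanoLuc in the medium, so luminescence tracks viable cell number. Compound (23 nL, DMSO) added 5 h post-seeding; kinetic reads at 0–40 h, 37 C.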

Assay [15] in a line: A CellTox Green Cytotoxicity Assay to monitor cytotoxicity in HEK293 cells - 24 hour (AID 1224875). Also: nearly all actives have a fitted effect of over 45% in size. In outline: as §3
Assay [16] in a line: A CellTox Green Cytotoxicity Assay to monitor cytotoxicity in HepG2 cells - 16 hour (AID 1224876). Also: nearly all actives have a fitted effect of over 45% in size. In outline: (§6)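 Cells and non-lytic dye reagent are dispensed together (600 HepG2 cells/well) and incubated 5 h before DMSO compound transfer. Kinetic fluorescence is then recorded in the same wells during 40 h at 37 C.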
Assay [17] can be described thus: qHTS RealTime-Glo MT Cell Viability Assay in HepG2 cells - 32 hour (AID 1224877). Also: nearly all actives have a fitted effect of over 55% in size. In outline:
as §1

A short description of assay [18]: A CellTox Green Cytotoxicity Assay to monitor cytotoxicity in HepG2 cells - 24 hour (AID 1224878). Also: nearly all actives have a fitted effect of over 45% in size. In outline:
as §6

Assay [19] can be described thus: A CellTox Green Cytotoxicity Assay to monitor cytotoxicity in HepG2 cells - 40 hour (AID 1224879). Also: nearly all actives have a fitted effect of over 40% in size. In outline:
as §6

Assay [20] can be described thus: qHTS RealTime-Glo MT Cell Viability Assay in HEK293 cells - 0 hour (AID 1224880). In outline: as §5

Several values for one entry are separate records, joined by “and”; a condition that tells them apart may be missing. Equal values may be shown once. Inconclusive results are not listed. More than one record can exist for a structure, and the calls need not agree. Activity calls are given as the source filed them. Unless noted, calls follow the shape of the dose curve; as a rule, active = well fitted curve in the direction sought with a large enough effect in the repeat runs; inconclusive = weak or mixed curves; inactive = no such curve, though single readings can be large; an effect the other way counts as inactive or inconclusive.
% is scaled to controls: 0 for no effect and ±100 for the full control effect.

As to `C=CC(C)(C)C`, the Potency result in [1], in [2], in assay [4], in assay [5], in assay [7] and in [8] was “inactive” each time. In addition, the Potency result in assay [9], in [10], in assay [11], in assay [12], in [13] and in assay [15] was “inactive” throughout. In addition, the Potency entry in [16], in assay [17], in assay [18], in assay [19] and in assay [20] was “inactive” each time. Moreover, the compound was called inactive in assay [3]. In [6], the activity change, positive = activation is 1.24% (inactive) and -3.33% (inactive). Further, in assay [14], the max response was 1.9% (inactive) and -10.6% (inactive).

Regarding `CN=C(NC#N)NCCSCc1nc[nH]c1C`, the Potency result in assay [1], in assay [2], in assay [4], in assay [5], in assay [7] and in [8] was “inactive” each time. For the same compound, the Potency result in assay [9], in assay [10], in assay [11], in assay [12], in [13] and in assay [15] was “inactive” throughout. For the same compound, the Potency entry in assay [16], in [17], in assay [18], in assay [19] and in assay [20] was “inactive” throughout. For the same compound, the compound was called inactive in assay [3]. Also, in assay [6], the activity change, positive = activation is 2.07% (inactive). Also, the max response in [14] is 4.13% (inactive) and 1.71% (inactive).

In the case of `COc1cc(NC(=O)CC(C)=O)c(OC)cc1Cl`, the Potency entry in assay [1], in [2], in assay [4], in assay [5], in [7] and in assay [9] was “inactive” each time. For the same compound, the Potency entry in [10], in assay [11], in assay [13], in assay [15], in assay [16] and in assay [17] was “inactive” throughout. Moreover, the Potency result in assay [18], in [19] and in assay [20] was “inactive” throughout. The compound was called inactive in assay [3]. Besides, the activity change, positive = activation in [6] was -16.1% (inactive) and -21.5% (inactive). The Potency result is “inactive and 11 µM (active)” in [8]; “inactive and 21.9 µM (active)” in assay [12]; 12.3 µM (active) in [14]. Also, the max response in assay [14] is -13.4% (inactive).

As for `Brc1ccc(Oc2ccc(Br)cc2)cc1`, the Potency entry in [1], in assay [2], in [4], in assay [7], in assay [8] and in assay [9] was “inactive” in each case. Moreover, the Potency entry in assay [10], in assay [11], in assay [12], in assay [13], in assay [15] and in assay [16] was “inactive” throughout. Besides, the Potency result in assay [17], in [18], in assay [19] and in [20] was “inactive” throughout. Further, the compound was classed as inactive in assay [3]. In [14], the max response was -1.97% (inactive) and -5.7% (inactive).

For `CC(=O)C(C)C`, the Potency entry in [1], in [2], in assay [4], in [7], in assay [8] and in [9] was “inactive” in each case. For the same compound, the Potency result in assay [10], in assay [11], in [12], in assay [13], in assay [15] and in [16] was “inactive” in each case. In addition, the Potency entry in assay [17], in [18], in [19] and in [20] was “inactive” each time. For the same compound, the compound was classed as inactive in [3]. Moreover, the max response in assay [14] is 9.65% (inactive).
